From PubChem BioAssay (NCI) come the findings set out here.

Assay in all cases: NCI-60 one-dose screen, 48 h (100 = growth as untreated, 0 = no growth, -100 = all killed)
Holding throughout (conditions): 10 µM unless noted

Experiment [1] relates to SR leukemia.
In experiment [2] the test system is OVCAR-8 ovarian.
For experiment [3], the system named is OVCAR-5 ovarian.
The test system of experiment [4] is OVCAR-4 ovarian.
Experiment [5] deals with SK-OV-3 ovarian.
In experiment [6] the test system is IGROV1 ovarian.
Experiment [7] has as its system OVCAR-3 ovarian.
Experiment [8] has as its system HS 578T breast.
The test system of experiment [9] is NCI/ADR-RES ovarian.
The test system of experiment [10] is T-47D breast.
Experiment [11] has as its system BT-549 breast.
Experiment [12] deals with SW-620 colon.
The subject of experiment [13] is MCF7 breast.
Experiment [14] deals with HCT-116 colon.
For experiment [15], the system named is HCC-2998 colon.
The subject of experiment [16] is KM12 colon.
Experiment [17] deals with MDA-MB-435 melanoma.

Compounds without any hit were thinned out: in the full panel of roughly 83,000, 20% have a hit.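 Interpretation: 100, growth as untreated; towards 0, rising growth inhibition; 0, no net growth; 0 to -100, cell death. Compounds scoring below 10 were considered active.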 Values without a mark were called inactive. Activity calls are given as the source filed them.

On to `CCCCCCn1c(-c2ccc(C(=O)O/N=C(\N)c3ccc4ccccc4c3)cc2)nc(-c2ccccc2)c1-c1ccccc1`, for which the growth in experiment [1] is -37.7% (active); in experiment [2], 64.6%; in [3] it was 71.6%; in experiment [4], 56.8%; in [5], 91%; in experiment [6], -48.3% (active). For the same compound, the growth in experiment [7] is 74.8%; in [8], 46.8%; in [9], 3.92% (active); in experiment [10] it was 28.9%; in [11], 79.6%; in experiment [12], 71.8%. Moreover, the growth was 37.9% in experiment [13], 40.5% in [14], 93.8% in experiment [15] and 68.6% in [16].
Regarding `Cc1ccc2sc3c(NCCCN)nc4ccccc4c3c(=O)c2c1`, the growth in [1] was -31.8% (active); in experiment [2], 38.3%; in experiment [3] it was 85.8%; in experiment [4], 28%; in experiment [5] it was 90.2%; in experiment [6], 65.7%. Also, the growth in experiment [7] was 2.61% (active); in [8], 59.8%; in [9] it was 39.4%; in experiment [10], 54.6%; in experiment [11] it was 96.8%; in experiment [17] it was -71.7% (active). The growth in experiment [12] is -79.7% (active); in experiment [13], -21.2% (active); in experiment [14], -53.2% (active); in [15] it was -86.1% (active); in [16] it was -74.6% (active).
With `CCCC1CCC(O)(C(C)(O)C(=O)NC2C(=O)N3NCCCC3C(=O)N(O)C(C)C(=O)N3NCCCC3C(=O)N3NCC(O)CC3C(=O)NC(C)C(=O)OC2C(C)C)OC1CC` (configuration not stated), the growth in [1] was -87.6% (active); in experiment [2], -71.8% (active); in experiment [3], -98.4% (active); in experiment [4], -81% (active); in experiment [5], -96.3% (active); in experiment [6] it was -40% (active). The growth in [7] is -89.9% (active); in [8], -78.1% (active); in experiment [9] it was -76.7% (active); in experiment [10], -77.8% (active); in experiment [11], -67.3% (active); in [17], -74.6% (active). For the same compound, the growth is -97.3% (active) in experiment [12]; -83% (active) in experiment [13]; -57.2% (active) in experiment [14]; -93.6% (active) in experiment [15]; -88.5% (active) in [16].
With `Cc1cccc2c3c(sc12)C(c1ccc(F)cc1)C(C#N)=C(N)O3` (configuration not stated), the growth was 9.36% (active) in experiment [1]; 18.9% in [2]; 25.9% in experiment [3]; 60.8% in experiment [4]; 60.7% in experiment [5]; 20.6% in experiment [6]. Moreover, the growth was 3.36% (active) in [7]; 28.7% in experiment [8]; 12% in experiment [9]; 66.1% in experiment [10]; -0.876% (active) in [11]; 21.3% in experiment [12]. For the same compound, the growth in experiment [13] is 8.42% (active); in experiment [14], 7.07% (active); in experiment [15], 21.9%; in experiment [16], 2.86% (active).
For the compound `CCC(=O)Nc1ccc(-c2nc(-c3cccc(OC)c3)c(-c3ccnc(Br)c3)[nH]2)cc1`, the growth was 25.3% in [1]; 58.2% in experiment [2]; 87% in experiment [3]; 46.8% in experiment [4]; 101% in [5]; 81% in experiment [6]. For the same compound, the growth was 65.4% in [7]; 39.2% in experiment [8]; 67.9% in experiment [9]; 28.4% in [10]; 77.4% in [11]; 80.4% in experiment [12]. In addition, the growth in [13] is 25.5%; in experiment [14] it was 63.7%; in experiment [15], 69%; in experiment [16], 43.2%.
As for `O=C1/C(=C/c2ccccc2[N+](=O)[O-])Oc2ccc(O)c(O)c21`, the growth in experiment [1] is 36.1%; in [2], 25.5%; in experiment [3], 48.8%; in experiment [4], 47.9%; in experiment [5], 93.1%; in experiment [6] it was 48.5%. In addition, the growth in experiment [7] is 35.1%; in experiment [8], 21.1%; in [9], 37.6%; in experiment [10], 39.8%; in [11] it was 52.9%; in experiment [12] it was 28.5%. In addition, the growth is 21.2% in experiment [13], 21.6% in [14], 57.9% in experiment [15] and 37.5% in experiment [16].
Turning to `COC(=O)Nc1ccc(-c2nc(-c3cccc(OC)c3)c(-c3ccnc(Br)c3)[nH]2)cc1`, the growth was 3.64% (active) in experiment [1]; 48% in [2]; 85.6% in experiment [3]; 51.5% in experiment [4]; 88.1% in experiment [5]; 72.5% in experiment [6]. For the same compound, the growth in experiment [7] was 70.2%; in [8], 33.4%; in [9], 45.2%; in experiment [10] it was 22.2%; in experiment [11], 72.7%; in experiment [12], 74.5%. The growth was 33.1% in experiment [13], 54.2% in experiment [14], 71.5% in [15] and 48% in experiment [16].
Take `COc1cc(Nc2cn[nH]c2-c2ccc(Cl)cc2)cc(OC)c1OC`: the growth was 10.1% in experiment [1]; 70.2% in experiment [2]; 54.6% in experiment [3]; 61.5% in experiment [4]; 30.9% in experiment [5]; 39.8% in experiment [6]. Besides, the growth is 32.1% in experiment [7]; 44.1% in experiment [8]; -26% (active) in [9]; 23.4% in experiment [10]; 46.5% in experiment [11]; -37.1% (active) in experiment [17]. The growth in experiment [12] is 19.3%; in experiment [13], 20.7%; in [14] it was 20.7%; in experiment [15] it was -28.5% (active); in experiment [16], 20.2%.
For the compound `CCOc1cccc(NC2=C(Br)C(=O)C(C)=C(C)C2=O)c1`, the growth in experiment [1] was 74.7%; in [2], 91.5%; in [3], 95.7%; in [4] it was 56.7%; in [5], 88%; in experiment [6], 58.6%. The growth in experiment [7] was 87.6%; in experiment [8], 91.2%; in [9] it was 96.5%; in experiment [10], -35.3% (active); in [11], 96.4%; in experiment [12], 105%. Also, the growth is 18.4% in experiment [13], 52% in experiment [14], 119% in experiment [15] and 106% in experiment [16].
